From PubChem BioAssay AID624288 (National Center for Advancing Translational Sciences (NCATS), 2012)
Among all 340,000 compounds or so, about 1,400 (0.41%) were called active. Roughly 4% stayed inconclusive and do not appear here. Calls come from the whole dose curve; cell line not stated here. What follows is part of a selection rich in actives, with near analogues and random picks from the rest.

assay: qHTS for Antagonists of gsp, the Etiologic Mutation Responsible for Fibrous Dysplasia/McCune-Albright Syndrome: qHTS; details: gsp-mutant cells, cAMP HTRF, 30 min; series mostly up to 76.9 µM; activity change, negative = inhibition: at the top concentration; note: nearly all actives have a fitted effect of over 65% in size
Procedure, shortened: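 Cells, 2000/well, grown 16–24 h in DMEM 10% FBS with 0.5 mg/ml G418, then compounds plus […] (300 uM addition stock), 30 min at 37C. cAMP read by HTRF (cAMP-d2 and anti-cAMP antibody-K in lysis buffer) after 30 min RT.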
% is set by controls: 0 for no effect and ±100 for the full control effect; potency is the fitted concentration of half-maximal effect.

Row | Compound | activity change, negative = inhibition | Potency
1 | CC(C)OC(=O)c1ccc(NCc2cc(O)ccc2O)cc1Cl | -14.4% (inactive) | 
2 | COc1ccc(-c2onc(C)c2-c2ccc3c(c2)OCCO3)c(O)c1 | -8.76% (inactive) | 
3 | Cc1ccc(C(=O)O)c(NC=O)c1OCc1ccccc1 | 3.23% (inactive) | 
4 | O=C(OC12CC3CC(CC(C3)C1)C2)c1ccc(NCc2cc(O)ccc2O)cc1 | -1.83% (inactive) | 
5 | Cc1cc(NC(=O)COc2ccc([N+](=O)[O-])cc2)no1 | -1.16% (inactive) | 
6 | O=C(NNC(=O)c1ccc2ccccc2c1)c1ccc(Cl)cc1 | 5.3% (inactive) | 
7 | Cc1ccc(C)c(S(=O)(=O)N(C)c2ccc(OC(=O)C3CCN(C(=O)c4ccc(F)cc4)CC3)cc2)c1 | 6.12% (inactive) | 
8 | COc1cccc(CNS(=O)(=O)c2ccc3c(c2)CC(C)N3C(=O)C2CCC2)c1 (configuration not stated) | -8.73% (inactive) | 
9 | O=C(O)C(=Cc1ccccc1[N+](=O)[O-])c1ccccc1 | 2.7% (inactive) | 
10 | O=[N+]([O-])c1ccc(N=NNc2ccc([N+](=O)[O-])cc2)cc1 | -1.67% (inactive) | 
11 | O=C(Cc1ccc([N+](=O)[O-])cc1)NCCc1ccc2c(c1)OCO2 | -3.61% (inactive) | 
12 | COc1ccc(CNC(=O)CN2C(=O)c3ccccc3S2(=O)=O)cc1 | -3.81% (inactive) | 
13 | O=C(NC(Nc1nc2ccc([N+](=O)[O-])cc2s1)(C(F)(F)F)C(F)(F)F)c1ccccc1 |  | 3.98 µM (active)
14 | CCC(=C/c1sc2ccc3ccccc3c2[n+]1C)/C=C1\Sc2ccc3ccccc3c2N1C |  | 35.5 µM (active)
15 | CC(=O)OCC(COC(C)=O)OC(C)=O |  | 35.5 µM (active)
16 | Cc1ccccc1OCC(=O)Nc1ccc(N2CCN(C(=O)C(C)C)CC2)c(Cl)c1 |  | 31.6 µM (active)
17 | COc1ccc(S(=O)(=O)N(C)C[C@@H]2Oc3ccc(NC(=O)Nc4c(C)noc4C)cc3C(=O)N([C@H](C)CO)C[C@@H]2C)cc1 |  | 7.94 µM (active)
18 | CSc1nsc(NC(=O)Nc2ccccc2)n1 | -11.3% (inactive) | 
19 | O=C(/C=C/c1ccc(Cl)cc1Cl)c1cccnc1 | 6.49% (inactive) | 
20 | NC1=NOC(=O)C1C1CCCCC1 (configuration not stated) | 6.81% (inactive) | 
21 | O=C(CCN1C(=O)/C(=C/c2cccs2)SC1=S)NNC(=O)c1cccc(O)c1 |  | 31.6 µM (active)

Row | Compound | activity change, negative = inhibition | Potency
22 | CCOc1cc(C(=O)N(Cc2ccccc2)c2ccc(C)cc2)ccc1OCC(=O)N1CCOCC1 | -18.4% (inactive) | 
23 | COc1ccc(C(=O)NC2CCCc3c2cnn3-c2cccc(C)c2C)c(OC)n1 (configuration not stated) |  | 39.8 µM (active)
24 | O=C(Nc1nnc(S(=O)(=O)N2CCOCC2)s1)c1cccc(Br)c1 |  | 44.7 µM (active)
25 | O=C(COc1ccc(Cl)cc1[N+](=O)[O-])N1CCCCC1 | 1.01% (inactive) | 
26 | COc1cccc(C=CC(=O)C=CC=Cc2ccccc2)c1 | -6.85% (inactive) | 
27 | COc1ccc(Cn2c(=O)sc3ccccc32)cc1OC |  | 11.2 µM (active)
28 | CC(=O)c1cccc(NC(=S)N2CCCC2)c1 | 10.4% (inactive) | 
29 | Cc1cc(NC(=O)COn2nnc3ccccc32)no1 | 1.85% (inactive) | 
30 | CC(C)(C)S(=O)(=O)N1Cc2cc(CO)cc(CCO)c2[C@H]1CCO | 6.66% (inactive) | 
31 | O=C(Nc1cccc(Br)c1)C1CC(=O)N(C2CCCC2)C1 (configuration not stated) | 5.57% (inactive) | 
32 | Cc1ccc(CSc2nc(-c3ccccc3)c(C#N)c(=O)[nH]2)cc1 | -19.2% (inactive) | 
33 | CCOC(=O)C1CCCN(C(=O)CN(c2ccc(OC)cc2)S(=O)(=O)c2c(C)noc2C)C1 (configuration not stated) | -1.51% (inactive) | 
34 | O=C(NNC1CC(=O)N(c2cccc(Cl)c2)C1=O)c1cccnc1 (configuration not stated) | 2.65% (inactive) | 
35 | Cc1nn(-c2ncccn2)c2c1C(=O)CC(C)(C)C2Br (configuration not stated) | 1.24% (inactive) | 
36 | N#Cc1c(-c2ccccc2)nc(SCc2ccc([N+](=O)[O-])cc2)[nH]c1=O | 0.198% (inactive) | 
37 | O=c1c2ccccc2ncn1CCc1ccncc1 | 1.41% (inactive) | 
38 | CCN1CCN(Cc2c(O)ccc3c(=O)c(-c4ccc(OC)c(OC)c4)c(C(F)(F)F)oc23)CC1 | -1.2% (inactive) | 
39 | O=S(=O)(O)c1cc2onnc2c2ccccc12 | 7.02% (inactive) | 
40 | COc1ccc(-c2ccc3c(c2)C2CC3CCN2CCC#N)cc1 (configuration not stated) | 2.11% (inactive) | 
41 | O=C(CN1CCCCCC1)Nc1ccc(Br)cc1[N+](=O)[O-] | 8.23% (inactive) | 
42 | O=C(NCCc1ccccc1)c1cccc(NC(=O)c2ccccc2)c1 | -1.34% (inactive) | 

Row | Compound | activity change, negative = inhibition | Potency
43 | Cc1ccc2oc(=O)ccc2c1 | 3.3% (inactive) | 
44 | COC(=O)c1ccc(COc2ccc(/C=C/C(=O)c3ccc(OC)c(CSCC(=O)O)c3)cc2OC)cc1 |  | 39.8 µM (active)
45 | CC1C(C)N(C(=O)CCl)c2ccccc2N1C(=O)CCl (configuration not stated) | 1.2% (inactive) | 
46 | COc1ccc(Cn2cc(CN3CCS(=O)(=O)N(Cc4ccc(-c5cccc(Cl)c5)cc4)C(C)C3=O)nn2)cc1 (configuration not stated) | 1.24% (inactive) | 
47 | C=C(C)C(=O)Nc1cccc(C(C)=O)c1 | -4.03% (inactive) | 
48 | O=C(NC1=CC(=O)c2ccccc2C1=O)c1ccccc1 | -7.83% (inactive) | 
49 | OCC1(CO)CC2(C1)CC(CO)(CO)C2 | -6.02% (inactive) | 
50 | CCOc1ccccc1NC(=S)C(=C([O-])c1ccc2c(c1)OCCO2)[n+]1ccc(CC)cc1 | -11.2% (inactive) | 
51 | CCSc1nsc(NC(=O)Nc2ccccc2OC)n1 | -1.84% (inactive) | 
52 | COc1cccc(C2c3[nH]c4ccccc4c3CCN2Cc2cccc(C)n2)c1 (configuration not stated) |  | 39.8 µM (active)
53 | CC(C)(C)OC(=O)N1CCC(C(=O)Nc2cccc(C(=O)NCCc3ccccc3)c2)CC1 | -27.3% (inactive) | 
54 | O=C(CCl)NNc1nc(-c2ccccc2)c2cc(Cl)ccc2n1 | -5.34% (inactive) | 
55 | NC(=O)C1(Nc2ccc(-c3ccccc3)cc2)CCCC1 | 1.29% (inactive) | 
56 | COc1ccc(/C=C/C(=O)OCC(=O)N2CCN(S(=O)(=O)c3ccc(C)cc3C)CC2)cc1OC | -14.6% (inactive) | 
57 | O=c1ccn([C@@H]2O[C@H](CNS(=O)(=O)c3cc4ccccc4s3)[C@@H](O)[C@H]2O)c(=O)[nH]1 | 5.45% (inactive) | 
58 | C=CCCC(=O)N1C[C@H]2CON(C)[C@H]2C[C@H]1c1cccc(Nc2ccccc2)c1 | 5.91% (inactive) | 
59 | Cc1ccc(S(=O)(=O)CCC(=O)OCC(=O)N(C)Cc2ccccc2)cc1 | -17.5% (inactive) | 
60 | COc1ccc(NC(=O)N2CCCC(c3nc(-c4ccc(F)cc4)no3)C2)cc1 (configuration not stated) | -17.7% (inactive) | 
61 | COc1cccc(CNS(=O)(=O)c2ccc3c(c2)CC(C)N3C(C)=O)c1 (configuration not stated) | -6.13% (inactive) | 
62 | CCCNC(=O)CCn1nc(-c2ccccc2)c2ccccc2c1=O | -5.21% (inactive) | 
